Reference: PubChem BioAssay (NCI)
About 83,000 compounds went through this panel and 20% of them were active in at least one assay; those are over-represented in the sample as a whole.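 Single-dose data. Exposure time 48 hours. Values below 10 considered active.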 The source made the active and inactive calls.

What follows are compounds tested on MDA-MB-468 breast (assay: NCI-60 one-dose screen, 48 h (100 = growth as untreated, 0 = no growth, -100 = all killed)). Settings: 10 µM unless noted.

| Compound | growth |
| --- | --- |
| Oc1ccc(Cc2ccccc2)c2cccnc12 | -21.1% (active) |
| S=c1[nH]c2cc(Cl)ccc2s1 | 108% (inactive) |
| O=C1C(c2c[nH]c3ccccc23)=C(c2coc3cc(Br)ccc23)C(=O)N1O | 91.6% (inactive) |
| COC(=O)C1NC(=S)N(c2ccc(Cl)cc2)C1/C=C/c1ccccc1 (stereo not given) | 108% (inactive) |
| Cc1ccc(C)c(COc2cc(NC(=O)c3ccc4c(c3)OCO4)ccc2N(C)S(C)(=O)=O)c1 | -29.6% (active) |
| CC[N+](CC)=c1ccc2nc3c(cc(N)c4ccccc43)oc-2c1 | -5.04% (active) |
| CCOC(=O)C1=C(C)NC(=O)NC1c1c(Cl)n(-c2ccccc2)c2ccccc12 (stereo not given) | 58.3% (inactive) |
| Cc1cc(C)nc(NS(=O)(=O)c2ccc(Nc3ccc4c5c(n(CCCN(C)C)c(=O)c4c3)-c3ccccc3C5=O)cc2)n1 | 111% (inactive) |
| COc1cc2nc(Cl)nc(Nc3ccc(S(=O)(=O)Nc4nccs4)cc3)c2cc1OC | 102% (inactive) |
| CC1=C(/C=C/C(C)=C/C=C/C(C)=C/CO)C(C)(C)CCC1 | 103% (inactive) |
| O=C(/C=C\c1cccc([N+](=O)[O-])c1)/C=C/c1cccc([N+](=O)[O-])c1 | 91.4% (inactive) |
| C#Cc1cccc(NC(=O)Nc2cccc(N=C=S)c2)c1 | 106% [8.25 µM] (inactive) |
| Clc1ccccc1CNc1c2ccccc2nc2ccccc12 | -27.9% (active) |
| Cc1ccc(C(=O)NC2c3ccccc3Oc3ccccc32)cc1 | 41.8% (inactive) |
| CN(C)c1ccc(C(=O)OCCCCCCl)cc1 | 95.3% (inactive) |
| CNc1nnc2n(-c3ccccc3)c(=O)c3cnn(-c4ccccc4)c3n12 | 103% (inactive) |
| COC(=O)c1cc(-c2ccc(S(C)(=O)=O)cc2)[nH]c1N/N=C/c1c(Cl)cccc1Cl | 15.7% (inactive) |
| COc1ccc(NC(=O)c2ccccc2-c2ccccc2)c(C(N)=O)c1 | 27.3% (inactive) |
| COC(=O)c1c2c(c(C)[n+]([O-])c1C)C(=O)C(NCc1ccc(Br)cc1)=CC2=O | -16.6% (active) |
| O=C1Nc2cc(-c3ccncc3)ccc2/C1=C/c1ccc[nH]1 | -15.9% (active) |

| Compound | growth |
| --- | --- |
| CCCN=C1NC(=O)/C(=C/c2nc(-c3ccc(OC)cc3)n3ccccc23)S1 | 101% (inactive) |
| COc1ccc(-c2nc3cc(C(=O)Nc4cc(OC)c(OC)c(OC)c4)ccc3n2C2CCCCC2)cc1 | 128% (inactive) |
| Cc1cn(C2CCCCC2)c(=O)[nH]c1=O | 105% (inactive) |
| O=C1OCC2=C1C(c1ccccc1)c1cc3c(cc1N2CCO)OCCO3 (stereo not given) | -63.7% (active) |
| CCCOCC(O)CNCCN (stereo not given) | 106% (inactive) |
| COc1cc2[nH]c(C(=O)c3cc(OC)c(OC)c(OC)c3)c(N)c2cc1C#CCO | 25.6% (inactive) |
| O=C1C=C[C@]2(C[C@@H](c3cccc(C(F)(F)F)c3)O[C@@H](c3cccc(C(F)(F)F)c3)O2)O1 | -48.8% (active) |
| O=C(O)c1ccc(CO)o1 | 103% (inactive) |
| Cc1ccc(-c2nc(SCC(=O)Nc3nc(-c4ccc(Cl)cc4)cs3)[nH]c(=O)c2C#N)cc1 | 117% (inactive) |
| O=C(Nc1ccc(-n2ccc3c(NC(=O)c4ccccc4)ncnc32)cc1)c1ccc(Cl)c(C(F)(F)F)c1 | -5.36% (active) |
| Cc1ccc(NC2CC(=O)N(c3c(C)cc(C)cc3C)C2=O)c(C)c1 (stereo not given) | 114% (inactive) |
| CCCCCCN1C(=O)/C(=c2\sc3n(c2=O)C2C(NN=3)N(CC)C(=O)N2CC)c2ccccc21 (stereo not given) | -10.2% (active) |
| COc1c(C2CC(=O)Nc3c2c(C)nn3-c2nc3ccccc3[nH]2)cc2c(c1OC)OCO2 (stereo not given) | 29.6% (inactive) |
| CCCCN(CCCC)CCCn1c(-c2ccccc2)ccc1-c1ccccc1 | 43% (inactive) |
| Oc1[nH]c2ccccc2c1Nn1c(N=N/C=c2/ccc3c(c2)C=NN=3)n[nH]c1=S | 107% (inactive) |
| COc1cc2nc(N3CCC[C@H](NC4=CC(=O)c5ccccc5C4=O)C3)nc(N)c2cc1OC | -55.9% (active) |
| CC(C)C(=O)Nc1ccc(-c2nc(-c3cccc(OCCN4CCOCC4)c3)c(-c3ccnc(Br)c3)[nH]2)cc1 | 23.2% (inactive) |
| CCN(CC)c1ccc(/C=C/C=C2\NC(=O)NC2=O)cc1 | -5.35% (active) |
| CCCC(=O)NC(c1cccnc1)c1cc(C(C)=O)c2cccnc2c1O (stereo not given) | 15.8% (inactive) |
| Cc1cccc(C[C@H](NC(=O)Nc2ccc(C)cc2F)C(=O)N[C@@H]2C(=O)N3C[C@H](O)C[C@H]3C(=O)N3CCN(C)C[C@H]3C(=O)N[C@@H](C)C(=O)N3C[C@H](C)C[C@H]3C(=O)O[C@H]2C)c1 | 6.46% (active) |
